Measured values as given in the supplement of paper PMC6555819.

How the values were obtained:
Assay in all cases: PBM binding z-score (relative to random genomic background probes); higher = stronger binding; sequences stand for … in GC…GCGATTGACAGCGTAGAATGAAGG
[1] = system: RARb homodimer (NR concentration 270 nM)
Procedure, shortened: (§1)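 Custom Agilent 4×180K protein-binding microarrays carried double-stranded probes. Their 34-nt variable regions held direct-repeat seeds, single-nucleotide variants, half-site ablations and random human genomic background sequences. Arrays were incubated 1 h with ligand-free nuclear receptor dimers in PBS pH 7.4, 2% milk, 0.02% Triton X-100, 1 mM DTT, 0.2 mg/mL BSA and 0.4 mg/ml salmon testes DNA. Antibodies against each partner (one per run) detected binding, and scanned fluorescence was regression-normalized. Binding z-scores use random background probes as reference.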

[2] = system: RARg:RXRa (NR concentration 270 nM, RXRa partner concentration 90 nM)
Procedure, shortened: as §1

[3] = system: RARg homodimer (NR concentration 270 nM)
Procedure, shortened: as §1

[4] = system: RXRa DBDmut IVT, anti-RXR (DBD mutation: RXRa K156A/R161A, NR concentration 90 nM)
Procedure, shortened: as §1

[5] = system: RXRa homodimer (NR concentration 180 nM)
Procedure, shortened: as §1

[6] = system: THRa:RXRa (NR concentration 90 nM, RXRa partner concentration 90 nM)
Procedure, shortened: as §1

[7] = system: THRa homodimer (NR concentration 90 nM)
Procedure, shortened: as §1

[8] = system: VDR homodimer (NR concentration 270 nM)
Procedure, shortened: as §1

Sequence: ACTAGTTGGCCAGCTGAGGTCACACACAATTCGG
- PBM binding z-score [1]: 3.96
- PBM binding z-score [2]: 3.64
- PBM binding z-score [3]: 3.6
- PBM binding z-score [4]: 0.874
- PBM binding z-score [5]: 4.1
- PBM binding z-score [6]: 4.47
- PBM binding z-score [7]: 5.09
- PBM binding z-score [8]: 2.74

Sequence: ATCTCTAGGGAAAGATAGTTCAGTGAATGCAAAT
- PBM binding z-score [1]: 0.675
- PBM binding z-score [2]: 0.502
- PBM binding z-score [3]: 0.656
- PBM binding z-score [4]: 0.0504
- PBM binding z-score [5]: 0.0958
- PBM binding z-score [6]: 0.201
- PBM binding z-score [7]: -0.33
- PBM binding z-score [8]: 0.635

Sequence: TTACCAAGGTGAAGGTCGTTGACCCCTCTGTAGA
- PBM binding z-score [1]: 3.35
- PBM binding z-score [2]: 3.33
- PBM binding z-score [3]: 2.12
- PBM binding z-score [4]: 0.133
- PBM binding z-score [5]: 4.95
- PBM binding z-score [6]: 3.6
- PBM binding z-score [7]: 1.43
- PBM binding z-score [8]: 1.51

Sequence: ATCCCTAGGTAAAAGTTCAGTGAATCCCGAGGAT
- PBM binding z-score [1]: 2.41
- PBM binding z-score [2]: 1.53
- PBM binding z-score [3]: 1.73
- PBM binding z-score [4]: 0.406
- PBM binding z-score [5]: 1.39
- PBM binding z-score [6]: 1.13
- PBM binding z-score [7]: 0.117
- PBM binding z-score [8]: 1.71

Sequence: ATCGAAAGGTCGACGAGGTCAGTATACACCGTTT
- PBM binding z-score [1]: 4.63
- PBM binding z-score [2]: 5.73
- PBM binding z-score [3]: 5.72
- PBM binding z-score [4]: 2.48
- PBM binding z-score [5]: 5.75
- PBM binding z-score [6]: 4.67
- PBM binding z-score [7]: 2.54
- PBM binding z-score [8]: 4.57

Sequence: AGAACGAGGGCACGCTGAGTTGATAGGAGAGTAG
- PBM binding z-score [1]: 1.22
- PBM binding z-score [2]: 1.93
- PBM binding z-score [3]: 1.99
- PBM binding z-score [4]: 1.77
- PBM binding z-score [5]: 1.35
- PBM binding z-score [6]: 1.82
- PBM binding z-score [7]: 0.0402
- PBM binding z-score [8]: 1.76

Sequence: CAAACTAGGTCAAGACGTCAAAGTCCGCTTCCCG
- PBM binding z-score [1]: 3.2
- PBM binding z-score [2]: 4.09
- PBM binding z-score [3]: 4.74
- PBM binding z-score [4]: 1.65
- PBM binding z-score [5]: 3
- PBM binding z-score [6]: 2.68
- PBM binding z-score [7]: 0.895
- PBM binding z-score [8]: 0.581

Sequence: TCTGCTAGGACAGTTGGTCAGCTAACGAGCTGCC
- PBM binding z-score [1]: -0.304
- PBM binding z-score [2]: -0.493
- PBM binding z-score [3]: -0.356
- PBM binding z-score [4]: -0.0894
- PBM binding z-score [5]: -0.639
- PBM binding z-score [6]: -0.274
- PBM binding z-score [7]: -0.784
- PBM binding z-score [8]: -1.13

Sequence: CCTACTGGGCCCCGAAAGGTCATTGATTCAGTGA
- PBM binding z-score [1]: 4.21
- PBM binding z-score [2]: 4.35
- PBM binding z-score [3]: 3.23
- PBM binding z-score [4]: -0.457
- PBM binding z-score [5]: 4.99
- PBM binding z-score [6]: 3.04
- PBM binding z-score [7]: 1.03
- PBM binding z-score [8]: 1.81

Sequence: CAAACTAGGTCAAGAGTTCAAAGTCCGCTTCCCG
- PBM binding z-score [1]: 4.97
- PBM binding z-score [2]: 7.16
- PBM binding z-score [3]: 6.48
- PBM binding z-score [4]: 3.87
- PBM binding z-score [5]: 5.58
- PBM binding z-score [6]: 3.33
- PBM binding z-score [7]: 1.28
- PBM binding z-score [8]: 7.25

Sequence: TCATATAGGCAAAGGTGAAAGTCGAACGATATGA
- PBM binding z-score [1]: 1.42
- PBM binding z-score [2]: 1.59
- PBM binding z-score [3]: 1.08
- PBM binding z-score [4]: 0.694
- PBM binding z-score [5]: 2.3
- PBM binding z-score [6]: 1.22
- PBM binding z-score [7]: -0.37
- PBM binding z-score [8]: -0.123

Sequence: CGGCCTAGGTCAGGGCCAGTATAGGAGGAACGTT
- PBM binding z-score [1]: 2.4
- PBM binding z-score [2]: 2.84
- PBM binding z-score [3]: 3.41
- PBM binding z-score [4]: -0.731
- PBM binding z-score [5]: 1.5
- PBM binding z-score [6]: 1.8
- PBM binding z-score [7]: 0.0895
- PBM binding z-score [8]: -0.395

Sequence: TCGAGTAGGTTGGTCGGGGCATTCAGCCAACATA
- PBM binding z-score [1]: 0.0867
- PBM binding z-score [2]: -0.467
- PBM binding z-score [3]: -0.483
- PBM binding z-score [4]: -0.0758
- PBM binding z-score [5]: -0.429
- PBM binding z-score [6]: 0.33
- PBM binding z-score [7]: 0.0385
- PBM binding z-score [8]: 0.0879

Sequence: CATACAGGGTCAGCTAGGCCAGAGTCGGGACGGC
- PBM binding z-score [1]: 3.18
- PBM binding z-score [2]: 4.42
- PBM binding z-score [3]: 4.67
- PBM binding z-score [4]: 2.13
- PBM binding z-score [5]: 4.21
- PBM binding z-score [6]: 3.08
- PBM binding z-score [7]: 0.802
- PBM binding z-score [8]: 1.31

Sequence: TAGCCTAGGTCATGCGGGCCAGAATAGTGTCGGC
- PBM binding z-score [1]: 2.94
- PBM binding z-score [2]: 4.18
- PBM binding z-score [3]: 4.34
- PBM binding z-score [4]: 0.571
- PBM binding z-score [5]: 3.18
- PBM binding z-score [6]: 3.03
- PBM binding z-score [7]: 0.922
- PBM binding z-score [8]: 0.435

Sequence: CCAGACAGGTGTGAAGGTAACTCAGCCTCGATTA
- PBM binding z-score [1]: 0.327
- PBM binding z-score [2]: -0.276
- PBM binding z-score [3]: -0.122
- PBM binding z-score [4]: 0.399
- PBM binding z-score [5]: -0.117
- PBM binding z-score [6]: 0.116
- PBM binding z-score [7]: 0.347
- PBM binding z-score [8]: 0.0431

Sequence: CCTCCTAGGTCATGGTCAGCTAATCTACAGTATG
- PBM binding z-score [1]: 3.55
- PBM binding z-score [2]: 3.91
- PBM binding z-score [3]: 4.49
- PBM binding z-score [4]: 1.04
- PBM binding z-score [5]: 2.93
- PBM binding z-score [6]: 3.09
- PBM binding z-score [7]: 1.92
- PBM binding z-score [8]: 0.641

Sequence: TCATATAGGTAAATAGGTGAAAGTCCGTAAGTTA
- PBM binding z-score [1]: 1.17
- PBM binding z-score [2]: 1.26
- PBM binding z-score [3]: 0.407
- PBM binding z-score [4]: 1.39
- PBM binding z-score [5]: 1.62
- PBM binding z-score [6]: 0.865
- PBM binding z-score [7]: 0.0399
- PBM binding z-score [8]: 0.337

Sequence: CGTCAAAGTTCACGGTAACGTAACAGAAAGCAGC
- PBM binding z-score [1]: 4.26
- PBM binding z-score [2]: 6.31
- PBM binding z-score [3]: 7.19
- PBM binding z-score [4]: 4.62
- PBM binding z-score [5]: 6.17
- PBM binding z-score [6]: 2.38
- PBM binding z-score [7]: -0.36
- PBM binding z-score [8]: 4.02

Sequence: CCGACTGGGGCATAAGGTGACCATAAGCCAGCCC
- PBM binding z-score [1]: 1.26
- PBM binding z-score [2]: 0.678
- PBM binding z-score [3]: 0.621
- PBM binding z-score [4]: -1.25
- PBM binding z-score [5]: 0.516
- PBM binding z-score [6]: 1.7
- PBM binding z-score [7]: 0.792
- PBM binding z-score [8]: -0.621

Sequence: CAAACTAGGTCAGAGGTCAAAGTCGAGCCAACCA
- PBM binding z-score [1]: 5.04
- PBM binding z-score [2]: 7.59
- PBM binding z-score [3]: 6.79
- PBM binding z-score [4]: 2.96
- PBM binding z-score [5]: 9.16
- PBM binding z-score [6]: 4.3
- PBM binding z-score [7]: 2.24
- PBM binding z-score [8]: 4.21

Sequence: CCTCGGAGGACAACAAGAGGTCAGAGCTGCCAGA
- PBM binding z-score [1]: 3.8
- PBM binding z-score [2]: 4.13
- PBM binding z-score [3]: 3.8
- PBM binding z-score [4]: 0.726
- PBM binding z-score [5]: 2.93
- PBM binding z-score [6]: 2.86
- PBM binding z-score [7]: 0.992
- PBM binding z-score [8]: 1.54

Sequence: CCTACTGGGCCAAACAGGTCATTGATGCCGATAA
- PBM binding z-score [1]: 2.13
- PBM binding z-score [2]: 1.56
- PBM binding z-score [3]: 1.36
- PBM binding z-score [4]: 0.175
- PBM binding z-score [5]: 1.38
- PBM binding z-score [6]: 1.39
- PBM binding z-score [7]: 0.0902
- PBM binding z-score [8]: 1.53

Sequence: ACTTACGGGTCAACGAGTTTATAGCACGCGTATA
- PBM binding z-score [1]: 3.4
- PBM binding z-score [2]: 5.13
- PBM binding z-score [3]: 5.14
- PBM binding z-score [4]: 3.3
- PBM binding z-score [5]: 5.62
- PBM binding z-score [6]: 3
- PBM binding z-score [7]: 0.511
- PBM binding z-score [8]: 6.13

Sequence: CAGACTAGGTCACCGGAAGGTCAAAGTCCGCATG
- PBM binding z-score [1]: 5.55
- PBM binding z-score [2]: 8.29
- PBM binding z-score [3]: 7.56
- PBM binding z-score [4]: 1.74
- PBM binding z-score [5]: 6.56
- PBM binding z-score [6]: 4.37
- PBM binding z-score [7]: 2.62
- PBM binding z-score [8]: 3.42

Sequence: GCAAATAGGTAATACAAGGTGAAAGTCCGATTGT
- PBM binding z-score [1]: 0.898
- PBM binding z-score [2]: 0.546
- PBM binding z-score [3]: 0.597
- PBM binding z-score [4]: 0.463
- PBM binding z-score [5]: 0.951
- PBM binding z-score [6]: 4.22
- PBM binding z-score [7]: 0.778
- PBM binding z-score [8]: -0.442

Sequence: TCTAGTTGGTCACGGAGTTCACACACGACGGGTA
- PBM binding z-score [1]: 3.11
- PBM binding z-score [2]: 2.99
- PBM binding z-score [3]: 2.63
- PBM binding z-score [4]: 1.79
- PBM binding z-score [5]: 2.81
- PBM binding z-score [6]: 1.66
- PBM binding z-score [7]: 0.539
- PBM binding z-score [8]: 5.75

Sequence: CCTAGTTGGTCAAGGTCACTCACGCTATAGGTAC
- PBM binding z-score [1]: 4.26
- PBM binding z-score [2]: 4.06
- PBM binding z-score [3]: 4.75
- PBM binding z-score [4]: 2.1
- PBM binding z-score [5]: 3.76
- PBM binding z-score [6]: 3.83
- PBM binding z-score [7]: 3.83
- PBM binding z-score [8]: 3.53
